# What was measured:
# Assay in all cases: DAPPL (digital affinity profiling via proximity ligation, sequencing); 10 mM Tris-HCl pH 7.5, 50 mM NaCl, 1 mM DTT, 4% glycerol, room temperature, 30 min; GST-TFs on glutathione beads, 16-mer random dsDNA library, 0.1% formaldehyde crosslink after washing; high values mean tight binding
# FLI1 = biological target: T1, FLI1 (Homo sapiens, UniProt Q01543 1-452); conditions: protein: recombinant; tags: N-terminal GST; dsDNA, one strand shown
# T1 sequence: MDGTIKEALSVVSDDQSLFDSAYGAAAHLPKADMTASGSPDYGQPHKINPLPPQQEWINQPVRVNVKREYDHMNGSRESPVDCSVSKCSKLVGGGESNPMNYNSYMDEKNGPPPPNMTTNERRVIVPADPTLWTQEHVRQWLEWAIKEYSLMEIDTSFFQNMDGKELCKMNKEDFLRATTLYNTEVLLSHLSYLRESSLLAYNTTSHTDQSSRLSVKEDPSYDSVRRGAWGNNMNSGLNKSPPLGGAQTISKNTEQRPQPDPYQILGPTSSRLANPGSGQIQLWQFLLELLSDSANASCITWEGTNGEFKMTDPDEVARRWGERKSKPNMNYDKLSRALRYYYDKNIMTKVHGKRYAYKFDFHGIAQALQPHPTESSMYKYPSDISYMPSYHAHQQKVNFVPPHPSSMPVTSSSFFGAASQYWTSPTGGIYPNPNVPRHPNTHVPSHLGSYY
# Procedure, shortened: (§1)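 The binding signal reported is, for every hexamer, its read frequency for a factor over its read frequency for the tag-only sample. Reads came from pools of yeast-expressed, GST-fused human transcription factors on glutathione beads, barcoded with DNA and mixed with that sample, which were incubated with 200 nmole of a random double-stranded 16-mer DNA library in Tris/NaCl/DTT/glycerol buffer at room temperature for 30 min. After washing, the pools were crosslinked with 0.1% formaldehyde, proximity-ligated with BsaI/T4 ligase for 1 h at 37 °C, PCR-amplified and sequenced on an Illumina NextSeq500.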
# ELK1 = biological target: T2, ELK1 (Homo sapiens, UniProt P19419 1-428); conditions: protein: recombinant; tags: N-terminal GST; dsDNA, one strand shown
# T2 sequence: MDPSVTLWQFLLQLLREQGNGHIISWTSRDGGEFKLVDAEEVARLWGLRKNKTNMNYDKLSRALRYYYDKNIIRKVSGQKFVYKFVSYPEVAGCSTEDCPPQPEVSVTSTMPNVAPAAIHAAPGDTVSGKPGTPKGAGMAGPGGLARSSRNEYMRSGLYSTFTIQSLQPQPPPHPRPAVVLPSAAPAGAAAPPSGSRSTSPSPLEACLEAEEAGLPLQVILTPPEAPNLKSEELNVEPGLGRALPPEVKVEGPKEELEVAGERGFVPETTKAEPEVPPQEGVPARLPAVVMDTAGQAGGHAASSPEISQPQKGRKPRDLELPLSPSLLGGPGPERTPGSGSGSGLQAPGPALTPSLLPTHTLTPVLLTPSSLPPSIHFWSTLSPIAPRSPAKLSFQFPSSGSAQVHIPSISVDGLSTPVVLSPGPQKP
# Procedure, shortened: as §1
# GABPA = biological target: T3, GABPA (Homo sapiens, UniProt Q06546 1-454); conditions: protein: recombinant; tags: N-terminal GST; dsDNA, one strand shown
# T3 sequence: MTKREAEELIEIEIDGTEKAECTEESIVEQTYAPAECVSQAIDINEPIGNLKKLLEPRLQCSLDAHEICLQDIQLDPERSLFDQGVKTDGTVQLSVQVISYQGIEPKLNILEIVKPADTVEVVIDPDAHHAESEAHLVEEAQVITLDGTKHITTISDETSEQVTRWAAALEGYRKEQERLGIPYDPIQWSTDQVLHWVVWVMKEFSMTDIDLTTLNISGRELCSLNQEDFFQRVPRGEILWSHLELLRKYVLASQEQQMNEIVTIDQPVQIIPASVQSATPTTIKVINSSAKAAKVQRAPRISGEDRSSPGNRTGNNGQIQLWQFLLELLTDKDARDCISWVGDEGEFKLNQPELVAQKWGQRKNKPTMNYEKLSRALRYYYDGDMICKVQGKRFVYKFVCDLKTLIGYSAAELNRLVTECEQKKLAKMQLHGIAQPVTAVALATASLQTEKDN
# Procedure, shortened: as §1
# ERG = biological target: T4, ERG (Homo sapiens, UniProt P11308 1-479); conditions: protein: recombinant; tags: N-terminal GST; dsDNA, one strand shown
# T4 sequence: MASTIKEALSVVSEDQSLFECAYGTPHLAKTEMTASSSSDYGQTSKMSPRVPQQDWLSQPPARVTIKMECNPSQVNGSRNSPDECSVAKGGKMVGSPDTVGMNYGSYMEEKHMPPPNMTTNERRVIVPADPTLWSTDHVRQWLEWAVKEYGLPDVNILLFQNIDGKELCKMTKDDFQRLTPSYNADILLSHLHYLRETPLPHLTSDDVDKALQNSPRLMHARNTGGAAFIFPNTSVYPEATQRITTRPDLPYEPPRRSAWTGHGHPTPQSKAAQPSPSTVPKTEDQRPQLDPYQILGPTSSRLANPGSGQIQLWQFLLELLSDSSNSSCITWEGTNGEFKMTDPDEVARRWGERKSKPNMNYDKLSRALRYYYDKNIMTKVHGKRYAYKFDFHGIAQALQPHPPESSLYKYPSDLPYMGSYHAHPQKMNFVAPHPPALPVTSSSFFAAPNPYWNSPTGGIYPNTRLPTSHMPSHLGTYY
# Procedure, shortened: as §1
# ELF1 = ELF1 (Homo sapiens, UniProt P32519 1-619); conditions: protein: recombinant; tags: N-terminal GST; dsDNA, one strand shown
# Procedure, shortened: as §1
# EHF = biological target: T5, EHF (Homo sapiens, UniProt Q9NZC4 1-300); conditions: protein: recombinant; tags: N-terminal GST; dsDNA, one strand shown
# T5 sequence: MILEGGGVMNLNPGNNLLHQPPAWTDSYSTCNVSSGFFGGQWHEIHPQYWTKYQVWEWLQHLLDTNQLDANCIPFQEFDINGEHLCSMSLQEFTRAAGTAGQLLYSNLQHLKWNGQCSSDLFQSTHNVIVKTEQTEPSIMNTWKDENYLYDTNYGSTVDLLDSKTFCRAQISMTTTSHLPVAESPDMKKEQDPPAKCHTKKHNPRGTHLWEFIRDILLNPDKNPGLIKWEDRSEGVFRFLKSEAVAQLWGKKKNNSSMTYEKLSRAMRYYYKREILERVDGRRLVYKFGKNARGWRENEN
# Procedure, shortened: as §1
# SPI1 = SPI1 (Homo sapiens, UniProt P17947 1-270); conditions: protein: recombinant; tags: N-terminal GST; dsDNA, one strand shown
# Procedure, shortened: as §1
# SPIB = SPIB (Homo sapiens, UniProt Q01892 1-262); conditions: protein: recombinant; tags: N-terminal GST; dsDNA, one strand shown
# Procedure, shortened: as §1
# ELK3 = biological target: T6, ELK3 (Homo sapiens, UniProt P41970 1-407); conditions: protein: recombinant; tags: N-terminal GST; dsDNA, one strand shown
# T6 sequence: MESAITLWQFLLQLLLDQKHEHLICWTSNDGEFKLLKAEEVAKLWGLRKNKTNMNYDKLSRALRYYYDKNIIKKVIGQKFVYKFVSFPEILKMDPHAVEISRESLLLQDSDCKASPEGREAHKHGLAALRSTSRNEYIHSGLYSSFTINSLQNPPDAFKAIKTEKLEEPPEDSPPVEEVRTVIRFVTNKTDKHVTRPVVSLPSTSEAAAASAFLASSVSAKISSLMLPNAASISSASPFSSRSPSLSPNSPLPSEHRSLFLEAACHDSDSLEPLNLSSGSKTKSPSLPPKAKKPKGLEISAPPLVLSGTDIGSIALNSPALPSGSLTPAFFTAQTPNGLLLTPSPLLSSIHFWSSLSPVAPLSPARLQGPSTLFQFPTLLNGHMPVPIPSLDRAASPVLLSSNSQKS
# Procedure, shortened: as §1
# FEV = biological target: T7, FEV (Homo sapiens, UniProt Q99581 1-238); conditions: protein: recombinant; tags: N-terminal GST; dsDNA, one strand shown
# T7 sequence: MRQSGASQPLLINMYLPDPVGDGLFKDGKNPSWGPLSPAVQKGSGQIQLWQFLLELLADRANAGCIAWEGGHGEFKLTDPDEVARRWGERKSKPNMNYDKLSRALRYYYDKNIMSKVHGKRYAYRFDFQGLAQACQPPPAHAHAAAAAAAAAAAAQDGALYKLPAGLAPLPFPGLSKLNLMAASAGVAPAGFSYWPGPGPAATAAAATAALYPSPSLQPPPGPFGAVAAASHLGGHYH
# Procedure, shortened: as §1
# ETV5 = ETV5 (Homo sapiens, UniProt P41161 1-510); conditions: protein: recombinant; tags: N-terminal GST; dsDNA, one strand shown
# Procedure, shortened: as §1
# HSF1 = HSF1 (Homo sapiens, UniProt Q00613 1-529); conditions: protein: recombinant; tags: N-terminal GST; chain copies: 3; dsDNA, one strand shown
# Procedure, shortened: as §1
# SPIC = biological target: T8, SPIC (Homo sapiens, UniProt Q8N5J4 1-248); conditions: protein: recombinant; tags: N-terminal GST; dsDNA, one strand shown
# T8 sequence: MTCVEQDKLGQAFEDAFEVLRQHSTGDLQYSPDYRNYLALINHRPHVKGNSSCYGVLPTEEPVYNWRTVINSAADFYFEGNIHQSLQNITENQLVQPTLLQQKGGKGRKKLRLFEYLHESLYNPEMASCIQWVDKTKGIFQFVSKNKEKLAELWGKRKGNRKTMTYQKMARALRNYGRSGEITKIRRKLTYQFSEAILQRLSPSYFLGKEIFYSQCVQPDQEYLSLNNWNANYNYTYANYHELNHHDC
# Procedure, shortened: as §1
# ELF4 = ELF4 (Homo sapiens, UniProt Q99607 1-663); conditions: protein: recombinant; tags: N-terminal GST; dsDNA, one strand shown
# Procedure, shortened: as §1
# ELK4 = biological target: T9, ELK4 (Homo sapiens, UniProt P28324-2 1-405); conditions: protein: recombinant; tags: N-terminal GST; dsDNA, one strand shown
# T9 sequence: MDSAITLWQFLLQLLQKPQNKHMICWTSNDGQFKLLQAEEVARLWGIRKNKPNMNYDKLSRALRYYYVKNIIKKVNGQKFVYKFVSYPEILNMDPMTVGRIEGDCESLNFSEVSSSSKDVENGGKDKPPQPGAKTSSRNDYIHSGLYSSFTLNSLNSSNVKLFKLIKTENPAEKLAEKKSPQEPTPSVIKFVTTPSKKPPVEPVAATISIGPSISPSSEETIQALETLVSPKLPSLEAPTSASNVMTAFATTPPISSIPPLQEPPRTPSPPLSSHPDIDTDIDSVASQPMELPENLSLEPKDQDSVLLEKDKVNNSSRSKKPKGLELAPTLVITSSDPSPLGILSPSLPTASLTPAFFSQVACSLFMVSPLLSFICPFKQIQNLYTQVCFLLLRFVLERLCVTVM
# Procedure, shortened: as §1
# ETV2 = biological target: T10, ETV2 (Homo sapiens, UniProt O00321 1-342); conditions: protein: recombinant; tags: N-terminal GST; dsDNA, one strand shown
# T10 sequence: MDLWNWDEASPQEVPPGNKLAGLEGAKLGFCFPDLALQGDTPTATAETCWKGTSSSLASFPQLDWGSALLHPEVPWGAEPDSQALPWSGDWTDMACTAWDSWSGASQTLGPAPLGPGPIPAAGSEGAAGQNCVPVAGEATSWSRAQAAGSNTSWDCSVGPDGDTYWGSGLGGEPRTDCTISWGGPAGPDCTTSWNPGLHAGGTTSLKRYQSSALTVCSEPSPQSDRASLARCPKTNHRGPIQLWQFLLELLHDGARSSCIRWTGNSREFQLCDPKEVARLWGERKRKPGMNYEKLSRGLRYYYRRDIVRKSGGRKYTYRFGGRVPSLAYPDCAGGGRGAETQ
# Procedure, shortened: as §1
# ELF3 = biological target: T11, ELF3 (Homo sapiens, UniProt P78545 1-371); conditions: protein: recombinant; tags: N-terminal GST; dsDNA, one strand shown
# T11 sequence: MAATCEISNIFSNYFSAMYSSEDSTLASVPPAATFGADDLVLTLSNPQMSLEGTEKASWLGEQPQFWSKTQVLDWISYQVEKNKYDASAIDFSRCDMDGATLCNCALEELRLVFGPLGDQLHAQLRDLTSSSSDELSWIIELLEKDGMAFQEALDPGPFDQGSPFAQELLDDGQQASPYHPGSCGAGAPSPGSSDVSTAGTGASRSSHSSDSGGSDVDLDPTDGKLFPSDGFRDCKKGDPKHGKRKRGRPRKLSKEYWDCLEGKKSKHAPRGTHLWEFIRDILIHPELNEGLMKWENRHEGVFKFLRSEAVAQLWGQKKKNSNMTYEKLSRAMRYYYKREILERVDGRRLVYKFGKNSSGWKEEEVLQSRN
# Procedure, shortened: as §1
# CRX = CRX (Homo sapiens, UniProt O43186 1-299); conditions: protein: recombinant; tags: N-terminal GST; dsDNA, one strand shown
# Procedure, shortened: as §1
# ETV1 = ETV1 (Homo sapiens, UniProt P50549 1-477); conditions: protein: recombinant; tags: N-terminal GST; dsDNA, one strand shown
# Procedure, shortened: as §1
# Chain of ETV1 (P50549 whole entry): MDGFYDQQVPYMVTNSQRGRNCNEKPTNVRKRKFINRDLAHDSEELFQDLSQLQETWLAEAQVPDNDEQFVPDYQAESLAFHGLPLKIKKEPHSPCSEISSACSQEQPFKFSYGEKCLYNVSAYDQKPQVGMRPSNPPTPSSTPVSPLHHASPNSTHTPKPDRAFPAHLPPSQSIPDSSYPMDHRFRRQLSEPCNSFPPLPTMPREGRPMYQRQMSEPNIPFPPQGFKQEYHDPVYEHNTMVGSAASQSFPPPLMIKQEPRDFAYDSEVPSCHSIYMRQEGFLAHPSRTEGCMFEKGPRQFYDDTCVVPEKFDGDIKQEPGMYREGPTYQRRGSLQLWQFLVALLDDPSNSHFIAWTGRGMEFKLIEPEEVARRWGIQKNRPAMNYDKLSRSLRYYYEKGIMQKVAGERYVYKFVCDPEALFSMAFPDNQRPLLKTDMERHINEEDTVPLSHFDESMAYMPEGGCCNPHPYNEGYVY
# Chain of HSF1 (Q00613 whole entry): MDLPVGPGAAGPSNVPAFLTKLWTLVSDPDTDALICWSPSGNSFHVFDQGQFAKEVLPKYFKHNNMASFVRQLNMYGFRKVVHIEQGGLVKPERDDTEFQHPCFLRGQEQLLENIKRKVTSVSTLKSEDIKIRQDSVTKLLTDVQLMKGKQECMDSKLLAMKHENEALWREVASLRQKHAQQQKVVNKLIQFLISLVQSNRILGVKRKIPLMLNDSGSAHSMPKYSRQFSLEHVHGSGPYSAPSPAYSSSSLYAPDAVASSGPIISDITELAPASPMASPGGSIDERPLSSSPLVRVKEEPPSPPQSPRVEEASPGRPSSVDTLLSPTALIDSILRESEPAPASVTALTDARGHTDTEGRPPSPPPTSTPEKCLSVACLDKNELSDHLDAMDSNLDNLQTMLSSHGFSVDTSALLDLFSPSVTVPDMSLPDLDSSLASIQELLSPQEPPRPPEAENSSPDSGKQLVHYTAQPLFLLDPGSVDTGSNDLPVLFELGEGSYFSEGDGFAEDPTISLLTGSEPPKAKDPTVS
# Chain of SPIB (Q01892 whole entry): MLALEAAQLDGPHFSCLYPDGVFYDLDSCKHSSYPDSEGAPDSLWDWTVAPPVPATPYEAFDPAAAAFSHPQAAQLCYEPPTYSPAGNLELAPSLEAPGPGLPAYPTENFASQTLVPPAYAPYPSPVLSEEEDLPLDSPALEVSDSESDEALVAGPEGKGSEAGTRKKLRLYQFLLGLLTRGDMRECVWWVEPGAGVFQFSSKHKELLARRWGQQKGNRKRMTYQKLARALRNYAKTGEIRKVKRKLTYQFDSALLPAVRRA
# Chain of CRX (O43186 whole entry): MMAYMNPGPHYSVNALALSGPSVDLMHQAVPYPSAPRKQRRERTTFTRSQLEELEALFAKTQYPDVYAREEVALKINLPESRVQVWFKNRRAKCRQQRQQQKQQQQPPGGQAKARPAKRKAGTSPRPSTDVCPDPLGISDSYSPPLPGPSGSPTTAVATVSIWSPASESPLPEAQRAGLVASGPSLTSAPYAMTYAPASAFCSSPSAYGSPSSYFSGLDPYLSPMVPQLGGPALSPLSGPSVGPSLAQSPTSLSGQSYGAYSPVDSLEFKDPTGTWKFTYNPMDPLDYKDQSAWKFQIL
# Chain of ETV5 (P41161 whole entry): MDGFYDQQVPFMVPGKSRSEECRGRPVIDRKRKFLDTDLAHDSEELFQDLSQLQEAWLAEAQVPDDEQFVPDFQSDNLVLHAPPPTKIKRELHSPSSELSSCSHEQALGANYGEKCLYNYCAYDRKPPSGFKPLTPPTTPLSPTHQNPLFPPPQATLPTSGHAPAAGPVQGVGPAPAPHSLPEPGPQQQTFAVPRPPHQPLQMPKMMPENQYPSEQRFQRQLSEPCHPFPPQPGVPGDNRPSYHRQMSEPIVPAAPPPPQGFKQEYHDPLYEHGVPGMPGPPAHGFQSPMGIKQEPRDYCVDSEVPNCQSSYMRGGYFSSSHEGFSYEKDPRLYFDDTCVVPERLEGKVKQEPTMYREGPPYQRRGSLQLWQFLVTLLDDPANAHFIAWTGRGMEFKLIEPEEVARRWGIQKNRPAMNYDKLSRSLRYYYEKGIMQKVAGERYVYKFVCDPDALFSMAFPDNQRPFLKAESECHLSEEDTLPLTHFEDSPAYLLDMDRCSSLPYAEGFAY
# Chain of ELF4 (Q99607 whole entry): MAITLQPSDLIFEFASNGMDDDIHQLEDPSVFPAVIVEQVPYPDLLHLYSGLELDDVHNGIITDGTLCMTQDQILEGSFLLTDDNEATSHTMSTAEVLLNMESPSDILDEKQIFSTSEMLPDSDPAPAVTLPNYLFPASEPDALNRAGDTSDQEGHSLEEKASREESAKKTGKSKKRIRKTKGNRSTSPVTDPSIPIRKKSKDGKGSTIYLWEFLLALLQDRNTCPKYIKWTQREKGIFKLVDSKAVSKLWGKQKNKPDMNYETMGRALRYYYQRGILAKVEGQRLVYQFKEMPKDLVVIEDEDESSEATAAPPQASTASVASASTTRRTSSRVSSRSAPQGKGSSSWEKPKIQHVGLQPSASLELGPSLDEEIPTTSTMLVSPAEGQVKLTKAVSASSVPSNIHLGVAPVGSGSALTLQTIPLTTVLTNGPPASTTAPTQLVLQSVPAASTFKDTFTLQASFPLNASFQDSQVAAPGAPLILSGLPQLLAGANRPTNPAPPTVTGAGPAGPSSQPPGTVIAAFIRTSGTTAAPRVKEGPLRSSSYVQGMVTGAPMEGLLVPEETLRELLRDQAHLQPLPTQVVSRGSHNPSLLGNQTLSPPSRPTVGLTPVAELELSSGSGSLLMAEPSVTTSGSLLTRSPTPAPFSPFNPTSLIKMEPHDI
# Chain of ELF1 (P32519 whole entry): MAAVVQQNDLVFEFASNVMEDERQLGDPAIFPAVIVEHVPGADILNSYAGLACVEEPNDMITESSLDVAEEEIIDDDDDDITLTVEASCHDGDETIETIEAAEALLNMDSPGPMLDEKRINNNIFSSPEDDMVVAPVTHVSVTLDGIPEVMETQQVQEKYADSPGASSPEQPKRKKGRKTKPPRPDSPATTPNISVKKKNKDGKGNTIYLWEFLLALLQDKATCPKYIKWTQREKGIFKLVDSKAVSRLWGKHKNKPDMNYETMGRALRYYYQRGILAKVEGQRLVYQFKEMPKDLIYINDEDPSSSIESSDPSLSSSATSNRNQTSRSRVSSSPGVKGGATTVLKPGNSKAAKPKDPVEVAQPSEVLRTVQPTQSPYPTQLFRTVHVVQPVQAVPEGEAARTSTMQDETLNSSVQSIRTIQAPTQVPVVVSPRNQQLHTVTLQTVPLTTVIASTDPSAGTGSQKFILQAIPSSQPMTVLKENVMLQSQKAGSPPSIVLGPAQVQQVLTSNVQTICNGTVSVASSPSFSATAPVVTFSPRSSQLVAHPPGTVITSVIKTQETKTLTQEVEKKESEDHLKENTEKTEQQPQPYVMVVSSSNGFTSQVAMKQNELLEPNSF
sequence,measurement,setting,value
TTCCCT,binding signal,FLI1,"1.81 fold enrichment (6-mer frequency, TF over GST control)"
same,binding signal,ELK1,"1.67 fold enrichment (6-mer frequency, TF over GST control)"
same,binding signal,GABPA,"1.72 fold enrichment (6-mer frequency, TF over GST control)"
same,binding signal,ERG,"1.72 fold enrichment (6-mer frequency, TF over GST control)"
same,binding signal,ELF1,"1.68 fold enrichment (6-mer frequency, TF over GST control)"
same,binding signal,EHF,"1.68 fold enrichment (6-mer frequency, TF over GST control)"
same,binding signal,SPI1,"2.23 fold enrichment (6-mer frequency, TF over GST control)"
same,binding signal,SPIB,"1.9 fold enrichment (6-mer frequency, TF over GST control)"
same,binding signal,ELK3,"1.8 fold enrichment (6-mer frequency, TF over GST control)"
same,binding signal,FEV,"1.64 fold enrichment (6-mer frequency, TF over GST control)"
same,binding signal,ETV5,"1.69 fold enrichment (6-mer frequency, TF over GST control)"
same,binding signal,HSF1,"1.52 fold enrichment (6-mer frequency, TF over GST control)"
same,binding signal,SPIC,"1.84 fold enrichment (6-mer frequency, TF over GST control)"
same,binding signal,ELF4,"1.79 fold enrichment (6-mer frequency, TF over GST control)"
same,binding signal,ELK4,"1.65 fold enrichment (6-mer frequency, TF over GST control)"
same,binding signal,ETV2,"1.62 fold enrichment (6-mer frequency, TF over GST control)"
same,binding signal,ELF3,"1.57 fold enrichment (6-mer frequency, TF over GST control)"
same,binding signal,CRX,"1.31 fold enrichment (6-mer frequency, TF over GST control)"
same,binding signal,ETV1,"1.68 fold enrichment (6-mer frequency, TF over GST control)"
